Results taken from the supplement of paper PMC12669032.

Assays:
Test in all cases: growth AUC relative to DMSO control (median of replicates) (fraction); higher = more growth (less inhibition), active = hit call of the paper
Settings in all cases: 20 µM; 24 h;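 active = AUC reduced over 20% with Padj below 0.05 in at least 2 of 3 replicates; inactive = otherwise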
[1] = tested on: Coprococcus comes
In short: (§1)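 Gut bacteria were grown singly in mGAM at 37 °C without oxygen, from OD600 0.05, alongside 20 µM compound in 1% DMSO, and OD600 was read each hour for 24 h. Area under the growth curve was normalised to the median of solvent-only wells per plate, or to row and column medians on the industrial chemical plate. The minimum OD was set to 0 beforehand, and the reported value is the median of three biological replicates grown on separate days.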

[2] = tested on: Escherichia coli ED1a
In short: as §1

[3] = tested on: Escherichia coli IAI1
In short: as §1

[4] = tested on: Eubacterium rectale
In short: as §1

[5] = tested on: Fusobacterium nucleatum subsp. animalis
In short: as §1

[6] = tested on: Lactobacillus gasseri
In short: as §1

[7] = tested on: Lactobacillus paracasei
In short: as §1

[8] = tested on: Odoribacter splanchnicus
In short: as §1

[9] = tested on: Parabacteroides distasonis
In short: as §1

[10] = tested on: Parabacteroides merdae
In short: as §1

[11] = tested on: Roseburia intestinalis
In short: as §1

[12] = tested on: Streptococcus salivarius
In short: as §1

Measured: growth AUC

CCN(CC)c1nc(C)cc(=O)[nH]1
inactive: [1] 1.04 | [2] 0.995 | [3] 0.998 | [4] 0.907 | [5] 1.06 | [6] 0.998 | [7] 0.989 | [8] 1.03 | [9] 1 | [10] 1 | [11] 1.01 | [12] 1.04

COc1nc(N)nc(NC(C)(C)C)n1
inactive: [1] 1.03 | [2] 1 | [3] 0.98 | [4] 0.976 | [5] 0.964 | [6] 0.933 | [7] 1.02 | [8] 1.07 | [9] 1 | [10] 1.02 | [11] 0.943 | [12] 1.03

Cl.NCCO/C=C/[C@H](N)C(=O)O
inactive: [1] 0.947 | [2] 1.03 | [3] 1.02 | [4] 1.08 | [5] 0.981 | [6] 0.853 | [7] 1.02 | [8] 0.8 | [9] 0.828 | [10] 1.01 | [11] 0.975 | [12] 1.05

Cc1cccc(C)c1N(CCSCC(O)C(=O)[O-])C(=O)CO.[Na+] (stereo unspecified)
inactive: [1] 1.04 | [2] 0.977 | [3] 0.97 | [4] 1.07 | [5] 0.984 | [6] 0.849 | [7] 0.95 | [8] 1.01 | [9] 0.927 | [10] 0.99 | [11] 1.02 | [12] 0.97

O=C(O)COc1cccc(Cl)c1Cl
inactive: [1] 1.01 | [2] 0.987 | [3] 1.01 | [4] 1.04 | [5] 1.12 | [6] 1.11 | [7] 0.898 | [8] 0.92 | [9] 0.994 | [10] 0.986 | [11] 1.15 | [12] 0.973

CCOC(=O)C(C)Oc1ccc(Oc2nc3ccc(Cl)cc3o2)cc1 (racemic)
inactive: [1] 0.993 | [2] 0.967 | [3] 0.949 | [4] 0.987 | [5] 0.929 | [6] 0.91 | [7] 0.97 | [8] 1.01 | [9] 0.824 | [10] 0.969 | [11] 1.02 | [12] 1.01

C=CCO/N=C(\CCC)C1=C([O-])CC(C)(C)C(C(=O)OC)C1=O.[Na+] (stereo unspecified)
inactive: [1] 1.03 | [2] 1.02 | [3] 1.02 | [4] 1.12 | [5] 1.12 | [6] 0.892 | [7] 1.04 | [8] 1.05 | [9] 1.01 | [10] 1.06 | [11] 0.982 | [12] 1.02

Cc1nc(C(F)(F)F)c(C(=O)Nc2c(Br)cc(OC(F)(F)F)cc2Br)s1
inactive: [1] 1.06 | [2] 1.02 | [3] 1.02 | [4] 0.852 | [5] 1.09 | [6] 1.15 | [7] 1.1 | [8] 0.942 | [9] 0.944 | [10] 1 | [11] 1.08 | [12] 0.972

CC(C)COC(=O)COc1cc(Cl)c(Cl)cc1Cl
inactive: [1] 1 | [2] 1.01 | [3] 0.998 | [4] 1.02 | [5] 1.01 | [6] 0.91 | [7] 1.08 | [8] 0.969 | [9] 0.971 | [10] 0.946 | [11] 1.01 | [12] 0.958

CCN(CC)C(=O)c1cccc(C)c1
inactive: [1] 0.974 | [2] 1 | [3] 1.01 | [4] 1.06 | [5] 1.04 | [6] 0.966 | [7] 0.977 | [8] 1.13 | [9] 1.01 | [10] 1.04 | [11] 0.967 | [12] 0.96

O=c1cccc2n1CCn1c-2cccc1=O
inactive: [1] 1.01 | [2] 0.992 | [3] 0.968 | [4] 0.956 | [5] 0.971 | [6] 0.982 | [7] 1.02 | [8] 0.982 | [9] 1.04 | [10] 1.01 | [11] 0.991 | [12] 1.02

O=C(NCc1ncc(C(F)(F)F)cc1Cl)c1c(Cl)cccc1Cl
inactive: [1] 1.03 | [2] 0.963 | [3] 1.03 | [4] 0.98 | [5] 1.01 | [6] 1.04 | [7] 0.981 | [8] 0.938 | [9] 0.971 | [10] 0.979 | [11] 0.968 | [12] 0.967

CCSc1nc(NC(C)C)nc(NC(C)C)n1
inactive: [1] 0.984 | [2] 1.01 | [3] 0.982 | [4] 0.787 | [5] 0.91 | [6] 1.03 | [7] 0.896 | [8] 0.968 | [9] 1 | [10] 0.91 | [11] 0.96 | [12] 0.999
